Screens (PubChem BioAssay)
In the library only some 12% were active in any assay of this set; here they are far more common.
Cl transport mod – modulates chloride dependent transport by human KCC2; KCC2 cells, thallium flux FluoZin-2 fluorescence; B-score of Tl+ flux slope (higher = more flux/activation; lower = inhibition) at 10 µM; 190,000 compounds, 2.2% hits;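 active = thallium flux slope and its plate-corrected score both differing from the plate sample mean at a set confidence after two filtering rounds, in either direction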;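 also: slope of fluorescence scaled to starting intensity during 10 to 20 s after thallium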
ROMK mod – modulators of human ROMK potassium channel | Tet-inducible ROMK, thallium flux fluorescence; actives lie on both sides | B-score at 10 µM | 130,000 compounds, 2% hits;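 active = signal ratio slope over the read window, or its plate-corrected B-score, at least 3 SD from the plate mean, either direction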;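 also: B-score of the F/F0 ratio slope over 7 to 12 s after thallium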
Target sequence (P48048 whole entry, looked up): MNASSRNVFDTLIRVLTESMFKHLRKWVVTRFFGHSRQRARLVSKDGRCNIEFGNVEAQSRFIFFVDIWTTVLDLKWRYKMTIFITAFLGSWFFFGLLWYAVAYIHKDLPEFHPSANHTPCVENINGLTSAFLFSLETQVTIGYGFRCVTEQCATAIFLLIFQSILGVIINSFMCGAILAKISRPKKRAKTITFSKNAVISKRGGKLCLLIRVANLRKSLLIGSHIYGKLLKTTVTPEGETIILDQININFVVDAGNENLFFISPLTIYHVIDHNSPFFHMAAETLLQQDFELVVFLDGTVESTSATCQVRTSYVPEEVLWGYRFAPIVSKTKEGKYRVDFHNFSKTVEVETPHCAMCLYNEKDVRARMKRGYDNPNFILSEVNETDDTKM
WT yeast gro inh – growth inhibition of WT yeast, mitochondrial fusion screen; 190,000 compounds, 2.1% hits; AID 1362; mitochondrial fusion phenotypic screen, WT strain; inhibition, % at 10 µM; in the data active = inhibition above about 58%; tested in S. cerevisiae
Calpain2 inh – blocks pig calpain II enzyme activity | purified calpain II, fluorogenic peptide substrate, 30 min | inhibition, % at 16 µM | 220,000 compounds, 0.37% hits | AID 1236;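 active = inhibition above about 50%, limit read from the data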
Lmaj promast – inhibitors of Leishmania major promastigote growth. AID 1063. inhibition, % at 10 µM. 200,000 compounds, 9% hits. Leishmania major promastigotes, resazurin fluorescence viability; in the data active = inhibition above about 50%;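 also: promastigotes grown with compound for 44 hours at 28 °C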
A number is an active result.

Results for COc1ccc(CC2(CO)CCN(C/C=C/c3ccccc3OC)CC2)cc1 ?
Cl transport mod: inactive; WT yeast gro inh: inactive; Calpain2 inh: inactive; Lmaj promast: 87

What do the screens show for `COc1ccc(CC(=O)NNC(=O)c2ccncc2)cc1`?
Cl transport mod: inactive; ROMK mod: inactive; WT yeast gro inh: inactive; Calpain2 inh: inactive; Lmaj promast: inactive

Results for CC(C)n1cnnc1SCC(=O)Nc1cccc(S(=O)(=O)N(C)c2ccccc2)c1 ?
Cl transport mod: inactive; Calpain2 inh: inactive

How did CN(Cc1ccccc1)CC(O)COc1ccc(CNCc2ccc(Cl)s2)cc1 (configuration not stated) do in these assays?
Cl transport mod: inactive; ROMK mod: inactive; WT yeast gro inh: inactive; Calpain2 inh: inactive; Lmaj promast: 98.1

Results for O=C(CSc1nc2ccccc2c(=O)n1-c1ccc(F)cc1)Nc1ccc(Cl)c(S(=O)(=O)N2CCOCC2)c1 ?
Cl transport mod: inactive; ROMK mod: inactive; WT yeast gro inh: inactive; Calpain2 inh: inactive; Lmaj promast: 94.9

How did COCCn1c(/C=C/c2ccccc2)nc2ccccc21 do in these assays?
Cl transport mod: inactive; ROMK mod: inactive; WT yeast gro inh: inactive; Calpain2 inh: inactive; Lmaj promast: inactive

Results for O=C(CN1C(=O)CSC1=O)NC1CCCCC1 ?
Cl transport mod: inactive; ROMK mod: inactive; WT yeast gro inh: inactive; Calpain2 inh: inactive; Lmaj promast: inactive

How did CCCCCCCC(=O)NNC(=O)c1c(O)c2ccccc2[nH]c1=O do in these assays?
Cl transport mod: inactive; Calpain2 inh: inactive

What do the screens show for `COc1ccc(-c2[nH]c(-c3ccc(SC)cc3)nc2SCC(=O)Nc2nccs2)cc1`?
Cl transport mod: inactive; ROMK mod: inactive; WT yeast gro inh: inactive; Calpain2 inh: inactive; Lmaj promast: 96

Results for Oc1ccc(NC(=S)N=Nc2c(O)[nH]c3ccccc23)cc1 ?
Cl transport mod: inactive; ROMK mod: inactive; WT yeast gro inh: inactive; Calpain2 inh: inactive; Lmaj promast: inactive

How did C=CCNC(=S)N(CC)c1cccc2ccccc12 do in these assays?
Cl transport mod: inactive; ROMK mod: inactive; WT yeast gro inh: 62; Calpain2 inh: inactive; Lmaj promast: inactive

What do the screens show for `O=C(OCn1ncc(Br)c(Br)c1=O)c1c(F)cccc1F`?
ROMK mod: -4.2; WT yeast gro inh: inactive; Calpain2 inh: inactive; Lmaj promast: 100

How did Cc1cc(C)c2nc(C(F)(F)F)nc(NCCCN3CCOCC3)c2c1 do in these assays?
ROMK mod: inactive; WT yeast gro inh: inactive; Calpain2 inh: inactive; Lmaj promast: 95.2

How did CCN(CC)S(=O)(=O)c1ccc(N2CCOCC2)c(NS(=O)(=O)c2cc(C(C)(C)C)ccc2C)c1 do in these assays?
Cl transport mod: inactive; ROMK mod: inactive; WT yeast gro inh: inactive; Calpain2 inh: inactive; Lmaj promast: 93.4

Results for COc1ccc(N2CCN(C(=O)Cn3nnc(-c4ccccc4N)n3)CC2)cc1 ?
Cl transport mod: inactive; ROMK mod: inactive; WT yeast gro inh: inactive; Calpain2 inh: inactive; Lmaj promast: inactive

What do the screens show for `Cc1ccccc1-n1nc(-c2cccnc2)cc1C(=O)N/N=C/c1ccncc1`?
Cl transport mod: inactive; ROMK mod: inactive; WT yeast gro inh: inactive; Calpain2 inh: inactive; Lmaj promast: inactive

How did Cc1ccc(NC2Sc3ccccc3NC2=O)cc1 (configuration not stated) do in these assays?
Cl transport mod: inactive; ROMK mod: inactive; WT yeast gro inh: inactive; Calpain2 inh: inactive; Lmaj promast: inactive

How did C(=N\Nc1nc2ccccc2[nH]1)/c1ccc2ncccc2c1 do in these assays?
Cl transport mod: inactive; ROMK mod: inactive; Calpain2 inh: inactive

How did Cc1cc(C)cc(N(CCC(=O)Nc2nnc(C3CC3)s2)S(=O)(=O)c2ccc(Cl)cc2)c1 do in these assays?
Cl transport mod: inactive; ROMK mod: inactive; WT yeast gro inh: inactive; Calpain2 inh: inactive; Lmaj promast: 82

How did N#Cc1cccc(C(c2nnnn2C2CCCC2)N2CCC(Cc3ccccc3)CC2)c1 (configuration not stated) do in these assays?
Cl transport mod: inactive; ROMK mod: inactive; WT yeast gro inh: inactive; Calpain2 inh: inactive; Lmaj promast: 65

What do the screens show for `OCCC1CN(Cc2cccnc2)CCN1CCc1ccccc1` (configuration not stated)?
Cl transport mod: inactive; ROMK mod: inactive; WT yeast gro inh: inactive; Calpain2 inh: inactive; Lmaj promast: inactive

What do the screens show for `CCn1cc(CN2CCCC(C(=O)c3ccc(-c4ccccc4)cc3)C2)cn1` (configuration not stated)?
Cl transport mod: inactive; ROMK mod: inactive; WT yeast gro inh: inactive; Calpain2 inh: inactive; Lmaj promast: 85.7

How did CCCc1cc(C(N)=O)c(NC(=O)c2cc(C)on2)s1 do in these assays?
Cl transport mod: inactive; ROMK mod: inactive; WT yeast gro inh: inactive; Calpain2 inh: inactive; Lmaj promast: 55

Results for Cc1ccc(N2CCN(C(=O)c3ccccc3NC(=O)/C=C\C(=O)O)CC2)cc1 ?
Cl transport mod: inactive; ROMK mod: inactive; WT yeast gro inh: inactive; Calpain2 inh: inactive; Lmaj promast: inactive

How did O=C(O)C1=C[C@@H](c2ccc(Br)cc2)C[C@@H](OCc2ccc(CO)cc2)O1 do in these assays?
Cl transport mod: inactive; WT yeast gro inh: inactive; Calpain2 inh: inactive; Lmaj promast: inactive

What do the screens show for `NC(=O)c1ccsc1NC(=O)COc1ccccc1`?
Cl transport mod: inactive; ROMK mod: inactive; WT yeast gro inh: inactive; Calpain2 inh: inactive; Lmaj promast: inactive

Results for CC(=O)Cn1ncc(Br)c(Br)c1=O ?
Cl transport mod: inactive; ROMK mod: inactive; WT yeast gro inh: inactive; Calpain2 inh: inactive; Lmaj promast: 71

How did O=C(NCc1ccc2c(c1)OCO2)C1CCCN1S(=O)(=O)c1ccc(Cl)cc1 (configuration not stated) do in these assays?
Cl transport mod: inactive; ROMK mod: inactive; WT yeast gro inh: inactive; Calpain2 inh: inactive; Lmaj promast: inactive

What do the screens show for `O=C(CSc1nnc(-c2n[nH]c3ccccc23)n1-c1ccccc1)Nc1ccccc1Cl`?
Cl transport mod: inactive; ROMK mod: inactive; WT yeast gro inh: inactive; Calpain2 inh: inactive; Lmaj promast: 60.4

What do the screens show for `Cc1cc(C(=O)N/N=C/c2ccc(C)o2)c2ccccc2n1`?
Cl transport mod: inactive; ROMK mod: inactive; WT yeast gro inh: inactive; Calpain2 inh: inactive; Lmaj promast: inactive

Results for C=CCC(CC=C)(NC(=O)c1cccc(C)c1)c1ccccc1 ?
Cl transport mod: inactive; WT yeast gro inh: inactive; Calpain2 inh: inactive; Lmaj promast: 68.4

Results for Cc1ccc(-c2csc(NC(=O)CSc3nc4ccccc4c(=O)n3CCCN(C)C)n2)cc1 ?
Cl transport mod: inactive; ROMK mod: inactive; WT yeast gro inh: 82.5; Calpain2 inh: inactive; Lmaj promast: 100.5

Results for Cc1ccc(NC(=S)NCc2ccc3c(c2)OCO3)cc1C ?
Cl transport mod: inactive; ROMK mod: inactive; WT yeast gro inh: 60.9; Calpain2 inh: inactive; Lmaj promast: inactive

What do the screens show for `CC1C/C(=N\NC(=S)NCc2ccccc2)CC(C)(C)C1` (configuration not stated)?
Cl transport mod: inactive; ROMK mod: inactive; WT yeast gro inh: 64.2; Calpain2 inh: inactive; Lmaj promast: 99.2
